The target of test [1] is T1, Tyrosine-protein kinase ITK/TSK (Homo sapiens) (UniProt Q08881).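 Further: values are mean percent inhibition of ITK from the GSK PKIS screen.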
T1 sequence (whole entry): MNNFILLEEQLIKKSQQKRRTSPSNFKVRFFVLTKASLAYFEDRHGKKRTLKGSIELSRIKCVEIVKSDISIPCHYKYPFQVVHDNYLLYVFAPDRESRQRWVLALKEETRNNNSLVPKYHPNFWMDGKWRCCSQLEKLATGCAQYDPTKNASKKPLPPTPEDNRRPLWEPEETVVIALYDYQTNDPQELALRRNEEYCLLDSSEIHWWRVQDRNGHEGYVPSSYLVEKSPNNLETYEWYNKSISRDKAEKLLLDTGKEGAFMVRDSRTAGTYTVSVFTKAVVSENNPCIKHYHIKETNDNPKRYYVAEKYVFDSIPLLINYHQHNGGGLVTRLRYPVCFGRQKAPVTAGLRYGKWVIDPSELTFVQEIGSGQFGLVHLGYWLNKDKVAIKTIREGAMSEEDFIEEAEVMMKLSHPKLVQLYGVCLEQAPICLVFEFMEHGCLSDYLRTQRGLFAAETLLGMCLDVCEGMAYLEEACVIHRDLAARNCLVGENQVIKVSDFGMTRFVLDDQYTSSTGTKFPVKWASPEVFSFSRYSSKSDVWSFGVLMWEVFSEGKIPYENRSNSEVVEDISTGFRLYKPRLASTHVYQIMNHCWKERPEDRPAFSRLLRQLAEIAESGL
The note with it: at 1 µM.

Test [2] addresses Tyrosine-protein kinase JAK1 (Homo sapiens) (UniProt P23458). Particulars: at 0.1 µM.
The target is the same in test [3]. Particulars: at 1 µM.
In test [4] the target is Tyrosine-protein kinase JAK2 (Homo sapiens) (UniProt O60674). Particulars: at 0.1 µM.
Sequence of Tyrosine-protein kinase JAK2 (Homo sapiens) (O60674 whole entry): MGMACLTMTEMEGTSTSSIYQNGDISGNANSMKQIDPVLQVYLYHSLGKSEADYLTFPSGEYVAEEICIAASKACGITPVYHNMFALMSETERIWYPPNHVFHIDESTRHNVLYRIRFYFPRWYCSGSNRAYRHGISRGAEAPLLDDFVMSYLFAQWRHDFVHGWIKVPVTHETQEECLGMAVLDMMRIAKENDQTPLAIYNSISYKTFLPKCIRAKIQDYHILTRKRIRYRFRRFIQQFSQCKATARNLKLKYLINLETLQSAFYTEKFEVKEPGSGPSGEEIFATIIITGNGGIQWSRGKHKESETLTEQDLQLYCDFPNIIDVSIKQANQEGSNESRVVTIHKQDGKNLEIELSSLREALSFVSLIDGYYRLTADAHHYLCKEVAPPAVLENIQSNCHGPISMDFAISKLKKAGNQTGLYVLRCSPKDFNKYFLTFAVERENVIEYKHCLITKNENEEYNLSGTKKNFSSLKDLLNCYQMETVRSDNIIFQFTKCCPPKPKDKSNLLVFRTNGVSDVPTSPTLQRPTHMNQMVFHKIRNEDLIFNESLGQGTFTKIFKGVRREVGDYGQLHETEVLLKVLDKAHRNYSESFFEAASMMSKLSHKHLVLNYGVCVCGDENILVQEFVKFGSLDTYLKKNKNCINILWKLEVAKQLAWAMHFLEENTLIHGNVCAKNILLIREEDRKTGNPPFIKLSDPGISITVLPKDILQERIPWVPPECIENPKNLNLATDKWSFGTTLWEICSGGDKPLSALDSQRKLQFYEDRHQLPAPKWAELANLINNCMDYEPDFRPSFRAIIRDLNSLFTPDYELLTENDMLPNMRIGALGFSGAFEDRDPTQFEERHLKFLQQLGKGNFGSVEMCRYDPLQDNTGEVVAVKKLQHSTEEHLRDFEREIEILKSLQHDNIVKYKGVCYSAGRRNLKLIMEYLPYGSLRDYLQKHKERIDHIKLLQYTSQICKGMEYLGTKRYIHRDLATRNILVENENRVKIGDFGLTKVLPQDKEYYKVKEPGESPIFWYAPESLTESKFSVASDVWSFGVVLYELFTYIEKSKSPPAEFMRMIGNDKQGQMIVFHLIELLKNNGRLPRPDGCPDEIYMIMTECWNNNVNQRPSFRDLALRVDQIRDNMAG
For test [5] the target is unchanged. The note with it: at 1 µM.
The target in test [6] is T2, Tyrosine-protein kinase JAK3 (Homo sapiens) (UniProt P52333).
T2 sequence (whole entry): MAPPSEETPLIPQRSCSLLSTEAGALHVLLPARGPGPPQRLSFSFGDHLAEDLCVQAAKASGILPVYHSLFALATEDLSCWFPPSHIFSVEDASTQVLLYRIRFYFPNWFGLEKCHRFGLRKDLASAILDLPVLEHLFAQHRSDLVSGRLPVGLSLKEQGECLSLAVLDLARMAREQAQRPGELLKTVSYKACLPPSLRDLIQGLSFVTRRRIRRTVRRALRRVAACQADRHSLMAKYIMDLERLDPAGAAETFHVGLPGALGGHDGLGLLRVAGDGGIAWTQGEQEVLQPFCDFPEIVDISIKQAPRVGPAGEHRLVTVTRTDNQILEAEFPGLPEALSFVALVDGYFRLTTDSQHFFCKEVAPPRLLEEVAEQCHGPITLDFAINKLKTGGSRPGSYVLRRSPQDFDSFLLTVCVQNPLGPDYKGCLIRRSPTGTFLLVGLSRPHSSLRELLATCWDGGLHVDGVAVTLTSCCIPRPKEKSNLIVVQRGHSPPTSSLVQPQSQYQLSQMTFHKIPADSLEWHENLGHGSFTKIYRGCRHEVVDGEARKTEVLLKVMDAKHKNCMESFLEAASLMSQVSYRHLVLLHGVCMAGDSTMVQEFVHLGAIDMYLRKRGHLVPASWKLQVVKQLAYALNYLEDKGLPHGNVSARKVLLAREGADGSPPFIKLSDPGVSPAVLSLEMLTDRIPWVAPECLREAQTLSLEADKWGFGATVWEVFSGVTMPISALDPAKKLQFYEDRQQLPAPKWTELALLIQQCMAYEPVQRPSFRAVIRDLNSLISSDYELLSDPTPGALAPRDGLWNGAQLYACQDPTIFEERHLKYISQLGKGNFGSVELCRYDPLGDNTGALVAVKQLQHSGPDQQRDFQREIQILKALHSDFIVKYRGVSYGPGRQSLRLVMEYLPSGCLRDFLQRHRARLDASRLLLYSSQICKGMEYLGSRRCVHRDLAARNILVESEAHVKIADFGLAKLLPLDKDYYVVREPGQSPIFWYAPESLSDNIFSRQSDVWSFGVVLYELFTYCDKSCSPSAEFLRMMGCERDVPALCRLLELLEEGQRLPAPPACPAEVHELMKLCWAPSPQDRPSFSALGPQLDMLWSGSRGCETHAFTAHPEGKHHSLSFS
The note with it: at 0.1 µM.

Test [7] has as its target T2, Tyrosine-protein kinase JAK3 (Homo sapiens). Particulars: at 1 µM.
The target of test [8] is Vascular endothelial growth factor receptor 2 (Homo sapiens) (UniProt P35968). The note with it: at 0.1 µM.
Sequence of Vascular endothelial growth factor receptor 2 (Homo sapiens) (P35968 whole entry): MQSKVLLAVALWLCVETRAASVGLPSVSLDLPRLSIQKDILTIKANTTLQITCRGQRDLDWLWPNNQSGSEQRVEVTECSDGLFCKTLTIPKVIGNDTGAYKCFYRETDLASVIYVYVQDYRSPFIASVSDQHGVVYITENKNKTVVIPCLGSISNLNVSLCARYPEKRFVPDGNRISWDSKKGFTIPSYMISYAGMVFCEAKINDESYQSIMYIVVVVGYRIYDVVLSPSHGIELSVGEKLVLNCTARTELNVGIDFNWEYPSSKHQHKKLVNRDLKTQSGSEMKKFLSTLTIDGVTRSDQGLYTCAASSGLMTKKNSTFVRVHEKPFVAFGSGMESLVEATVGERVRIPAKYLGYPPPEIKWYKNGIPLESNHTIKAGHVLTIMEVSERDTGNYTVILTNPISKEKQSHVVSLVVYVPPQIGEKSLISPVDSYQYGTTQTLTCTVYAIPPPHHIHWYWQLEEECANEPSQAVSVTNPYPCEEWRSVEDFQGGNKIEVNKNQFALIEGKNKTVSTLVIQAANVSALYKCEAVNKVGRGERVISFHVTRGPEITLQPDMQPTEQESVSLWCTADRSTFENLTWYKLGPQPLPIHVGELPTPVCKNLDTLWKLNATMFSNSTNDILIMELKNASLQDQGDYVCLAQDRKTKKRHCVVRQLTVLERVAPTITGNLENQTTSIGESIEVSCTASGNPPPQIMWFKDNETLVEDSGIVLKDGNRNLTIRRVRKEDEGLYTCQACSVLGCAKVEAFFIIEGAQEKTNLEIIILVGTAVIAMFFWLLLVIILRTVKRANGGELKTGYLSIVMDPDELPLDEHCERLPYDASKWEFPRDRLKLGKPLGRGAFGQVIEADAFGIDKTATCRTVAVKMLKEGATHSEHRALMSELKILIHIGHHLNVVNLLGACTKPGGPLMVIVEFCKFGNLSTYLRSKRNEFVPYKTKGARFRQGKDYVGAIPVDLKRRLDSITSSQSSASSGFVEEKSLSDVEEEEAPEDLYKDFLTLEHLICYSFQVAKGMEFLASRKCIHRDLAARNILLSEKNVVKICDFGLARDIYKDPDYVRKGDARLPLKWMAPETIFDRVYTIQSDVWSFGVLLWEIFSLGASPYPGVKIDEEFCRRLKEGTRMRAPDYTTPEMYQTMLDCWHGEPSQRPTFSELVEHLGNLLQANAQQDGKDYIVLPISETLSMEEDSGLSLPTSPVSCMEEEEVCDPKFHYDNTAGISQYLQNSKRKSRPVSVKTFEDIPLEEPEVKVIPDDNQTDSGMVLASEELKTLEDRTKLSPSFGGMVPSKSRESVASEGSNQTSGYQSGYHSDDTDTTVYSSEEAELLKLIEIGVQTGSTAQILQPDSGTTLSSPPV
Test [9] shares this target. The note with it: at 1 µM.
The target of test [10] is Mast/stem cell growth factor receptor Kit (Homo sapiens) (UniProt P10721). The note with it: at 0.1 µM.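 Further: values are mean inhibition of KIT, from the GSK PKIS dataset.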
Sequence of Mast/stem cell growth factor receptor Kit (Homo sapiens) (P10721 whole entry): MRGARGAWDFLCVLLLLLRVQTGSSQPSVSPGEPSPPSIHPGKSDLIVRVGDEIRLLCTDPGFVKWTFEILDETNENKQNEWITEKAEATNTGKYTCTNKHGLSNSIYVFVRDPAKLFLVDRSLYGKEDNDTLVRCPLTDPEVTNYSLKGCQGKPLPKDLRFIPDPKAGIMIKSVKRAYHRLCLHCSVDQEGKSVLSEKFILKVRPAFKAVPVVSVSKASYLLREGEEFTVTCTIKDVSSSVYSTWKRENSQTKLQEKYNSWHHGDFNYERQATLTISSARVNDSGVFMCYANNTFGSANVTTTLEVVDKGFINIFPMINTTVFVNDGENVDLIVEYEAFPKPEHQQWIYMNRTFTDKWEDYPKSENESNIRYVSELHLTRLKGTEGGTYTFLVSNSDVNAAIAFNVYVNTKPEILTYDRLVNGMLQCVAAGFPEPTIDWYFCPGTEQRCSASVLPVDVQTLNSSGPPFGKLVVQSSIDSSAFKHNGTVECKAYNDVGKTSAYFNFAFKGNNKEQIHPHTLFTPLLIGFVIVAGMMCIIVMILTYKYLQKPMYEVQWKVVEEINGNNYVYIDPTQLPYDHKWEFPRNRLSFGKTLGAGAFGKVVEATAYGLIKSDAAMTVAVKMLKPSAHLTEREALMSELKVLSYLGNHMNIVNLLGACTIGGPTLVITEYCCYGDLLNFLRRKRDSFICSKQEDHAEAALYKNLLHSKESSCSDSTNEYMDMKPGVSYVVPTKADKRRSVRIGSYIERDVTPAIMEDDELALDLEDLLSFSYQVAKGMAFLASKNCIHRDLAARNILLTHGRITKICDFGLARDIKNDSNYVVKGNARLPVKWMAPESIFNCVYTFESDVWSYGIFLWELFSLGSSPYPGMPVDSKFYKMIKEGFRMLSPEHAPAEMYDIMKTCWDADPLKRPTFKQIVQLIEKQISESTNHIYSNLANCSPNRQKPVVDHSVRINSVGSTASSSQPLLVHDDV

Sequence of Tyrosine-protein kinase JAK1 (Homo sapiens) (P23458 whole entry): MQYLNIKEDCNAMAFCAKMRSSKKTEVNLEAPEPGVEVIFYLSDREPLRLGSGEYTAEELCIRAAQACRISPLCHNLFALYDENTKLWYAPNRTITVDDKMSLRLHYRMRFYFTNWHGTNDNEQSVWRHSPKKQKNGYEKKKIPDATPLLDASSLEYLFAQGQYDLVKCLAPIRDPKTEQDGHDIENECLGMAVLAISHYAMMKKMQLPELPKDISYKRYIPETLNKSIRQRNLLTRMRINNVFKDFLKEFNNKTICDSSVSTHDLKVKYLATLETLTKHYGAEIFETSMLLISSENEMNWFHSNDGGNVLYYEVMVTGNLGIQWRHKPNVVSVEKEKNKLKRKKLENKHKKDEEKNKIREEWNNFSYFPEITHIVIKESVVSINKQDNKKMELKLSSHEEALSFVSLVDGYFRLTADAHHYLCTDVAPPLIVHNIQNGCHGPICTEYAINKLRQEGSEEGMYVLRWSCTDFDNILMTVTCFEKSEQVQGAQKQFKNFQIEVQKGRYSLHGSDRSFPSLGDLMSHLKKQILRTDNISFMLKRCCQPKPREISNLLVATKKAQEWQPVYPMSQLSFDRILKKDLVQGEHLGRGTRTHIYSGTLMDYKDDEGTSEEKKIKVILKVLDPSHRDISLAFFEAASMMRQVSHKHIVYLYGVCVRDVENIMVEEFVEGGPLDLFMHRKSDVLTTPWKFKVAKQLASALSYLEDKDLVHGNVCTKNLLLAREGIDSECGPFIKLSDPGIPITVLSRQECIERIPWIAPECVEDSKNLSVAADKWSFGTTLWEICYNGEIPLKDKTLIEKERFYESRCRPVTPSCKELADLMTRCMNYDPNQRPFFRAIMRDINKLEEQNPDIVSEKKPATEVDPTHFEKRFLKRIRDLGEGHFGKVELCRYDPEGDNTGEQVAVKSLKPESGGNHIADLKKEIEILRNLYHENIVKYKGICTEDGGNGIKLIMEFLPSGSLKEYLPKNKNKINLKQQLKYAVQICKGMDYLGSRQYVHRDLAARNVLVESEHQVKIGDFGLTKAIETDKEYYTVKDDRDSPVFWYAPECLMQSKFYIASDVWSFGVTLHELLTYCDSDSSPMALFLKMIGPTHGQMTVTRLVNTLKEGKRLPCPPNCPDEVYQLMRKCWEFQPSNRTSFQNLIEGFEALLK

Broadly, the inhibition is the relative decrease from the control value, in per cent. Turning to `COc1cccc(COc2cc(-n3cnc4ccccc43)sc2C(N)=O)c1`, the inhibition in test [1] is 0.54%; in test [2], -1.14%; in [3], 0.01%; in test [4] it was -1.09%; in test [5], -2.1%; in test [6] it was -1.45%. Moreover, the inhibition in [7] is -1.13%; in test [8] it was -3.84%; in test [9], 3.07%; in test [10], 0.16%.

Consider `Nc1nonc1-c1nc2cnccc2n1C1CCCCC1`, for which the inhibition in test [1] is 0.48%; in [2] it was -2.62%; in test [3] it was 2.81%; in test [4], -0.95%; in [5], -0.41%; in [6], -0.04%. The inhibition in [7] is 3.98%; in [8], 6.99%; in test [9], 46.3%; in test [10], -1.47%.

For `CCn1c(-c2nonc2N)nc2c(C#CC(C)(C)O)nc(O[C@@H](CN)c3ccccc3)cc21`, the inhibition in test [1] is 0.91%; in test [2], -1.37%; in test [3], 4.4%; in test [4], -0.3%; in test [5], 0.78%; in test [6] it was 0.59%. Besides, the inhibition in [7] is 3.54%; in test [8] it was 86.8%; in test [9], 75.4%; in test [10], -1.5%.

With `COc1cc2c(cc1Nc1nc(Nc3ccsc3C(N)=O)c3cc[nH]c3n1)N(C(=O)CN(C)C)CCC2`, the inhibition in test [1] is 0.88%; in test [2] it was 3.36%; in [3], 1.85%; in [4] it was 3.45%; in test [5], -0.28%; in [6], -2.19%. For the same compound, the inhibition in test [7] was -1.7%; in [8], 1.27%; in [9], 5.32%.

In the case of `Fc1ccc(-c2ncn(C3CCNCC3)c2-c2ccnc(Oc3ccccc3)n2)cc1`, the inhibition in test [1] was -3.42%; in test [2] it was 1.24%; in test [3] it was -0.07%; in test [4], -0.28%; in [5], -0.02%; in test [6], -6.39%. The inhibition in test [7] was -5.72%; in [8], 4.3%; in test [9], 6.72%; in test [10], 0.89%.

Regarding `COc1cccc(-n2ncc3c(N/N=C/c4ccncc4)ncnc32)c1`, the inhibition is 5.47% in test [1]; 5.43% in test [2]; 15.3% in test [3]; 2.01% in test [4]; 13.5% in test [5]; -0.96% in [6]. In addition, the inhibition in test [7] was 10.6%; in test [8], 28.8%; in test [9], 69.2%; in test [10], 13.5%.

As for `COc1cc(C=NNc2ncnc3c2cnn3Cc2ccccc2)ccc1O`, the inhibition is 0.65% in test [1]; -5.07% in [2]; 3.34% in test [3]; -1.56% in test [4]; -0.04% in [5]; 0.38% in test [6]. For the same compound, the inhibition in [7] was 3.71%; in test [8], -1.08%; in [9] it was 12.2%; in test [10], -5.78%.

As for `Cc1cc(-c2ccco2)cc(C)c1/C=C/c1cncc(-c2nn[nH]n2)c1`, the inhibition is 0.9% in test [1]; -0.35% in test [2]; 3.09% in [3]; 0% in [4]; -0.44% in [5]; -1.94% in test [6]. The inhibition in test [7] is 0.31%; in test [8], -2.08%; in test [9], -0.14%; in test [10], -0.86%.

Turning to `CCn1c(-c2nonc2N)nc2c(C#CCN)ncc(OCCCN)c21`, the inhibition is -1.36% in [1]; 4.06% in test [2]; 13.7% in [3]; -1.01% in test [4]; -1.7% in [5]; 5.62% in [6]. Moreover, the inhibition in test [7] is 4.64%; in [8], -3.31%; in [9] it was 5.24%; in test [10], -1.96%.

As to `CCn1c(-c2nonc2N)nc2c(C#CC(C)(C)O)ncc(OCC3CCNCC3)c21`, the inhibition in test [1] is -1.96%; in [2] it was 4.7%; in [3], 12.5%; in [4], 0.61%; in test [5] it was 1.31%; in test [6] it was -4.99%. The inhibition was -3.39% in test [7], 34.8% in test [8], 71.2% in [9] and 4.46% in test [10].

For `CCn1c(-c2nonc2N)nc2c(C#CC(C)(C)O)ncc(OC[C@@H]3CCCN3)c21`, the inhibition in [1] is 0.41%; in test [2], 0.75%; in test [3], 2.18%; in test [4] it was -1.4%; in [5], -2.12%; in test [6], -2.14%. Further, the inhibition was 0.33% in test [7], 31.2% in test [8], 81.3% in [9] and -1.26% in [10].

Regarding `NS(=O)(=O)c1ccc(N/C=C2\C(=O)Nc3ccc4ncsc4c32)cc1`, the inhibition in [1] turned out to be 8.24%; in [2] it was 5.09%; in test [3], 26.8%; in [4], 1.74%; in test [5], 11.1%; in test [6], 6.45%. Further, the inhibition in test [7] is 54.4%; in test [8] it was 43.8%; in test [9], 75.3%; in [10], 50%.

With `NS(=O)(=O)c1ccc(-c2ccc3c(NC(=O)C4CC4)n[nH]c3c2)cc1`, the inhibition in test [1] is 6.67%; in test [2], 1.47%; in test [3], -1.13%; in [4] it was 1.06%; in test [5] it was 2.65%; in test [6] it was -0.06%. The inhibition was 2.45% in [7], 3.61% in test [8], 8.35% in test [9] and 3.61% in [10].

With `NC(=O)c1sc(-n2cnc3cc(C(F)(F)F)ccc32)cc1OCc1ccccc1Br`, the inhibition was 1.42% in test [1]; 5.27% in test [2]; 5.31% in [3]; 0.93% in test [4]; -0.32% in test [5]; -1.17% in test [6]. Moreover, the inhibition was 0.71% in test [7], 1.59% in test [8], 4.43% in test [9] and -1.21% in [10].

For the origin of these results see ChEMBL document CHEMBL1961873, “Compounds: GSK PKIS; Assays: Nanosyn kinase panel” (2012).
